Screens: PubChem BioAssay, National Center for Advancing Translational Sciences (NCATS)
G9a inh: blocks human histone lysine methyltransferase G9a | 8.8% of 350,000 active | Potency, µM (top dose mostly 102 µM), inactives show top-dose activity, negative = inhibition, actives largely listed as inhibitors | G9a H3K9 monomethylation, AlphaScreen, 2 h | Q96KQ7; further: on the % scale 0 is the no-effect control and ±100 the full control effect; nearly all actives have a fitted effect of over 75% in size
Target sequence (Q96KQ7 913-1193 limits assumed): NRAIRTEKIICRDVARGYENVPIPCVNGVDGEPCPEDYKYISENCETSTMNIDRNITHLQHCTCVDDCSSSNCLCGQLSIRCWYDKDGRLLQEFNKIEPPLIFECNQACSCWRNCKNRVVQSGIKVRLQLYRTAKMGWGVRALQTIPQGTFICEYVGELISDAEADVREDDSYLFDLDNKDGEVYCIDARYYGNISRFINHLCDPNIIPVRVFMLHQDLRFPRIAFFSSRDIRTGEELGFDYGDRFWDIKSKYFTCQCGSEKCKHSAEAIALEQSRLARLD
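Compounds were preincubated with 20 nM G9a for 15 min, after which biotinylated H3K9 peptide (500 nM) and SAM (20 uM) started a 2 h room-temperature reaction. Monomethylated product was quantified by antibody-based AlphaScreen chemiluminescence.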
BAZ2B inh: BAZ2B (human) inhibition; AlphaScreen BAZ2B-H3K14Ac peptide displacement; Potency, µM (top dose mostly 114 µM), for the others: at the top dose activity change, negative = inhibition, actives largely listed as inhibitors; 4.4% of 360,000 active; further: on the % scale 0 is the no-effect control and ±100 the full control effect; nearly all actives have a fitted effect of over 60% in size
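AlphaScreen displacement: compounds (up to 110uM) incubated 30 min at room temperature with a preformed 50 nM BAZ2B/50 nM biotinylated H3K14Ac peptide complex in PBS pH 7.4 with Tween-20. Donor and acceptor beads at 10 ug/mL final added, 20 min light-protected before reading.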
HP1b chromo inh: blocks HP1-beta chromodomain binding to methylated histone tails; P83916; AlphaScreen HP1-beta / biotin-H3K9me3 peptide binding; Potency, µM (series often up to 114 µM), inactives show top-dose activity change, negative = inhibition, most hits filed as inhibitors; 0.56% of 390,000 active; AID 540317; further: nearly all actives have a fitted effect of over 70% in size
Target sequence (P83916 whole entry, looked up): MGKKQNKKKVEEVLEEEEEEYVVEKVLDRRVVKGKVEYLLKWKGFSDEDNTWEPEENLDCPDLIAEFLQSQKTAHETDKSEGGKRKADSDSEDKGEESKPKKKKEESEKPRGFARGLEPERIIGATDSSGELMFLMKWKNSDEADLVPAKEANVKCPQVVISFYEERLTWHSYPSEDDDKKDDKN
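AlphaScreen: HP1-beta (50 nM) preformed 30 min with biotin-H3(1-18)K9me3 peptide (50 nM) in PBS pH 7.4, 0.01% Tween-20. Compound added for 30 min at RT, then streptavidin donor/nickel chelate acceptor beads (10 ug/mL) for 30 min.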
JMJD2A Tudor inh: inhibitors of human JMJD2A Tudor domain | Potency, µM (doses to about 114 µM), without a hit: at the highest dose activity change, negative = inhibition, usual class: inhibitors | 4.4% of 390,000 active | AID 504339 | O75164 | AlphaScreen JMJD2A-Tudor / H3K4me3 peptide binding; further: on the % scale 0 is the no-effect control and ±100 the full control effect; nearly all actives have a fitted effect of over 50% in size
L3MBTL1 block: inhibitors of human L3MBTL1; AlphaScreen L3MBTL1–H3K9me1 peptide binding; Potency, µM (top dose mostly 57.1 µM), for inactives: at the top dose activity, negative = inhibition, hits mostly inhibitors; 0.66% of 230,000 active; AID 485360; further: on the % scale 0 is the no-effect control and ±100 the full control effect; nearly all actives have a fitted effect of over 60% in size
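AlphaScreen proximity signal between nickel-chelate acceptor and streptavidin donor beads (final 10 ug/mL) reports binding of 50 nM L3MBTL1 to 75 nM biotin-H3 K9me1 peptide; complex incubated with compounds 30 min at room temperature; cefsulodin titration as control.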
GLS inh: blocks human kidney-isoform glutaminase activity; Potency, µM (highest dose often 45.5 µM), without a hit: at the top dose activity change, negative = inhibition, actives largely listed as inhibitors; GLS enzymatic activity, qHTS titration; 0.21% of 410,000 active; O94925; further: on the % scale 0 is the no-effect control and ±100 the full control effect
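Read-out is an Amplex red fluorescence increase coupled through glutamate oxidase and HRP, measured before and after 30 min room-temperature incubation. hKGA is in 45 mM KH2PO4 (pH 8.2) with 0.02% Tween-20; glutamine added as 1mM solution.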
Active calls of the source: *; ? = inconclusive; . = no result shown; [ ] = another dose, or the depositor's remark. Sampled rows, rich in hits. Any-hit rate of the full collection: about 10%. The call rests on the fitted dose curve; in most records, active means well fitted curve in the direction sought with a large enough effect; inconclusive means small, poorly fitted or top-dose-only effect, or another doubt; inactive means no such curve, though single readings can be large; an effect the other way counts as inactive or inconclusive. Potency means the concentration at half of the fitted maximal effect.

SMILES	G9a inh	BAZ2B inh	HP1b chromo inh	JMJD2A Tudor inh	L3MBTL1 block	GLS inh
CCc1cccc(NC(=O)CCN2C(=O)c3ccccc3Sc3ncccc32)c1	-14%[59 µM]	?	25%	-19%	.	5%
O=C(Nc1cccc(C(F)(F)F)c1)c1cc2nc(-c3ccccc3)cc(C(F)(F)F)n2n1	-5%[59 µM]	4%	28%	-4%	.	4%
O=c1c(CN2CCN(c3ccccn3)CC2)coc2ccccc12	?	79µM*	?	22µM*	-1%	18%
CCN(CC)C(=O)[C@H]1C[C@H](CC(=O)NCCCn2ccnc2)C(=O)N2CCc3c([nH]c4cc(-c5ccco5)ccc34)[C@]12C	.	.	-8%	?	-18%	0%
O=C1NC(=S)N/C1=C/c1cc([N+](=O)[O-])ccc1O	11µM*	-31%	28%	-19%	.	9%
Cc1cccc(N=CC=C2OC(C)(C)C(C)(C)O2)c1	?	-14%	31%	-14%	1%	2%
COc1ccc(-n2nc3c(N4CCCC(C(=O)NCc5ccccc5C)C4)nnc(C)c3c2C)cc1 (stereo unspecified)	?	50µM*	33%	-26%	5%	?
Cc1ccccc1NC(=O)CSc1nc(-c2ccccc2)cn1-c1ccccc1F	11µM*	?	-17%	?	.	1%
O=C(NCC1CCCO1)C(=O)N/N=C/c1cc(Cl)ccc1O (stereo unspecified)	-2%	?	31%	40µM*	?	17%
COc1cccc(NC(=O)Cn2c(=O)oc3ccccc32)c1	8%[12.7 µM]	6%	18%	-1%	.	-3%
Brc1ccc(CN2CCN(c3ccccn3)CC2)s1	14µM*	45µM*	?	7.9µM*	.	-1%
O=c1c2ccccc2sc2ccccc12	.	.	19%	-13%	.	-2%
COc1cc(C2C(C#N)=C(N)Oc3cc(C)n(Cc4ccccn4)c(=O)c32)cc2c1OCO2 (stereo unspecified)	50µM*	?	.	.	5%	.
Cc1nc(NS(=O)(=O)c2ccccc2)sc1NC(=O)Nc1ccc(Cl)cc1	-26%[12.7 µM]	50µM*	-9%	?	.	21%
Cc1ccc(CN2C(=O)CC(c3ccc(Cl)cc3)c3c(C)nn(-c4nc(C)cc(C)n4)c32)cc1 (stereo unspecified)	-32%[59 µM]	-29%	35%	?	.	-6%
CCOc1ccc(C(=O)NCc2ccc3c(c2)CCN3C(=O)c2ccc(C)cc2)cc1OCC	3%[59 µM]	-10%	7%	-19%	.	-12%
COc1ccc(CCNC(=O)/C=C/c2ccco2)cc1OC	14µM*	-27%	-15%	-16%	-7%	20%
Cc1ccccc1Sc1ncccc1[N+](=O)[O-]	.	.	-38%	?	.	2%
CC(C)N(Cc1cnn(C)c1)C(=O)c1ccc(OC2CCN(Cc3ccccn3)CC2)cc1	45µM*	89µM*	28%	-36%	.	3%
CC(=O)c1cccc(NS(=O)(=O)c2ccc3[nH]c4c(c3c2)CCCCC4)c1	16µM*	-37%[57.1 µM]	-21%	?	.	-7%
COc1ccc(CC(=O)NCc2ccccc2)cc1OC	.	9%	23%	-14%	-3%	-6%
CCOC(=O)c1sc(NC(=O)CSc2nnc(Cc3ccccc3)o2)c(C#N)c1C	?	?	?	56µM*	7%[11.4 µM]	-9%
Cn1cnc([N+](=O)[O-])c1Sc1ncccc1N	3.5µM*	9%	65%	4%	.	5%
COc1ccccc1CNC(=O)Cc1c(C)c2c(cc(C)c3c(C)coc32)oc1=O	5%[59 µM]	1%	1%	-16%	.	-9%
CC1Cc2ccccc2N1CC(=O)N(C)c1c(N)n(Cc2ccccc2)c(=O)[nH]c1=O (stereo unspecified)	7%[12.7 µM]	3%	-2%	-31%	?	9%
COc1ccc(NC(=O)Cn2c(=O)n(-c3ccccc3)c(=O)c3c4c(sc32)CCCC4)cc1	10%[59 µM]	3%	32%	-3%	.	-9%
Cc1ccc(C(=O)c2cc(O)c(O)c([N+](=O)[O-])c2)cc1	.	.	.	.	.	17%
